# Assay results from PubChem BioAssay (NCI).
# About 83,000 compounds went through this panel and 20% of them were active in at least one assay; those are over-represented in the sample as a whole.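 For each line, cells grew in 96-well plates with the test compound present at a single concentration for 48 hours.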 Activity calls are given as the source filed them. How the source made its calls: active means growth percent below 10; inactive means the rest.
# Test system: A498 renal
# Assay: NCI-60 one-dose screen, 48 h (100 = growth as untreated, 0 = no growth, -100 = all killed)
# Settings: 10 µM unless noted
row,Compound,growth
1,CCOc1ccc(NC(=O)Nc2cc(C(C)C)ccc2C)cc1,87.2% (inactive)
2,NS(=O)(=O)c1ccc(-n2nc(-c3ccc(Cl)cc3)ccc2=O)cc1,102% (inactive)
3,COC(OC)C1(c2ccccc2)NC(=O)NC1=O (stereo unspecified),108% (inactive)
4,CC1=C[S+](c2ccccc2)c2cccc3cc4ccccc4c1c23 (stereo unspecified),27.5% (inactive)
5,O=C(Nc1ccccc1F)Nc1ccccc1Cl,85.8% (inactive)
6,O=C(C[n+]1ccccc1Cl)c1ccc2c(c1)CCCC2,91.3% (inactive)
7,COc1cc(-c2nc3sc(C)cn3c2/C=C2\C(=O)Nc3ccccc32)c(Br)c(OC)c1OC,22.6% (inactive)
8,CC1(C)N=C(N)N=C(N)N1c1cccc(CCCCc2ccccc2)c1,61.7% (inactive)
9,COc1ccc(/C=C2\CS(=O)(=O)C/C(=C\c3ccc(OC)cc3)C2=O)cc1,36% (inactive)
10,CN1CCN(CC(O)COc2c(Br)c(Br)c(Br)c3c2OC(C)(C)C3)CC1 (stereo unspecified),58.1% (inactive)
11,CC1(C)N=C(N)N=C(N)N1c1ccc(OCC(=O)Nc2ccccc2)c(Cl)c1,94.8% (inactive)
12,COc1ccc2c(c1)nnc1c3cccnc3[nH]c21,40.3% (inactive)
13,CC(=O)N[C@@H](CNC(=O)c1cc(NC(=O)c2cc(NC(=O)c3cc(NC(=O)c4nccn4C)cn3C)cn2C)cn1C)CC(=O)Nc1cn(C)c(C(=O)Nc2cc(C(=O)Nc3cc(C(=O)Nc4cc(C(=O)NCCCN(C)CCCNC(=O)c5cccc(C(=O)O)c5)n(C)c4)n(C)c3)n(C)c2)n1,92.9% (inactive)
14,Nc1ccc(S(=O)(=O)Nc2cc(I)cc(I)c2)cc1,77.7% (inactive)
15,Nc1nc2ccc(CNc3ccc(C(=O)NC(CC(=O)O)C(=O)O)cc3)cc2c(=O)[nH]1 (stereo unspecified),93.1% (inactive)
16,Cc1cn(C2CC(F)C(CO)O2)c(=O)[nH]c1=O (stereo unspecified),112% (inactive)
17,CN(C)C(=O)Nc1nc2cc(Cl)c(Cl)cc2[nH]1,46.7% (inactive)
18,Cc1cccc(NC(=O)CCc2ccc(N3C(N)=NC(N)=NC3(C)C)cc2)c1,95.2% (inactive)
19,COc1cc(/C=C/C(=O)c2c(C)[n+]([O-])c3ccccc3[n+]2[O-])ccc1O,101% (inactive)

row,Compound,growth
1,CCC1CN2C(=N1)c1ccccc1-c1cc(Cl)ccc12 (stereo unspecified),56.9% (inactive)
2,CC(C(C(=O)N1CCCCC1)N1CCCCC1)N1CCCCC1 (stereo unspecified),119% (inactive)
3,NC(CSC(c1ccccc1)(c1ccccc1)c1ccc(F)cc1)C(=O)O (stereo unspecified),58.2% (inactive)
4,CS(=O)(=O)OCC(COS(C)(=O)=O)C(c1ccccc1)c1ccccc1,93.3% (inactive)
5,S=c1ssnc1-c1ccccn1,13% (inactive)
6,O=C(Cn1c2ccccc2c2ccncc21)N/N=C/c1cc(O)c(O)c(O)c1,97.5% (inactive)
7,CN(C)c1ccc(/C=N/N=C(N)N)cc1,17.7% (inactive)
8,Cc1cc2c(cc1C)N(C(=O)CCl)CCN2C(=O)CCl,85% (inactive)
9,O=C(O)c1cc2ccccc2cc1Nc1ccccc1,102% (inactive)
10,O=C(Nc1ccccc1Cl)c1c[nH]c(=O)c(-c2ccc(N3CCCOC4(CC4)C3)cc2)c1,47.9% (inactive)
11,Clc1ccc2c(c1)nnn1c3ncccc3c(Br)c21,70.5% (inactive)
12,Cc1nssc1=S,147% (inactive)
13,FC(F)(F)c1cn(CC2CNC2)c2ncnc(Cl)c12,112% (inactive)
14,CN1CCN(Cn2nc(-c3cc(Cl)cc(Cl)c3Cl)n(/N=C/c3ccc(Cl)cc3)c2=S)CC1,97.8% (inactive)
15,NC(N)=N/N=C/c1ccc([N+](=O)[O-])cc1,79.7% (inactive)
16,CC1=C2C(=C[C@@](C)(CO)[C@@H]2OC(=O)N(C)CCN(C)C(=O)OC(C)(C)C)C(=O)[C@](C)(O)C12CC2,97% (inactive)
17,Nc1nc(=S)ss1,92.5% (inactive)
18,COC(=O)c1oc2c(C(C)=O)c(OCCN3CCCCC3)ccc2c1C,131% (inactive)
19,Cc1cc[n+](CCCC[n+]2ccc(C)cc2)cc1,121% (inactive)

# Test system: CCRF-CEM leukemia
# Assay: as above
# Settings: 10 µM unless noted
row,Compound,growth
1,CCOc1ccc(NC(=O)Nc2cc(C(C)C)ccc2C)cc1,44.4% (inactive)
2,NS(=O)(=O)c1ccc(-n2nc(-c3ccc(Cl)cc3)ccc2=O)cc1,86.4% (inactive)
3,COC(OC)C1(c2ccccc2)NC(=O)NC1=O (stereo unspecified),112% (inactive)
4,CC1=C[S+](c2ccccc2)c2cccc3cc4ccccc4c1c23 (stereo unspecified),4.35% (active)
5,O=C(Nc1ccccc1F)Nc1ccccc1Cl,86.9% (inactive)
6,O=C(C[n+]1ccccc1Cl)c1ccc2c(c1)CCCC2,90.6% (inactive)
7,COc1cc(-c2nc3sc(C)cn3c2/C=C2\C(=O)Nc3ccccc32)c(Br)c(OC)c1OC,34.7% (inactive)
8,CC1(C)N=C(N)N=C(N)N1c1cccc(CCCCc2ccccc2)c1,7.35% (active)
9,COc1ccc(/C=C2\CS(=O)(=O)C/C(=C\c3ccc(OC)cc3)C2=O)cc1,-0.95% (active)
10,CN1CCN(CC(O)COc2c(Br)c(Br)c(Br)c3c2OC(C)(C)C3)CC1 (stereo unspecified),15.6% (inactive)
11,CC1(C)N=C(N)N=C(N)N1c1ccc(OCC(=O)Nc2ccccc2)c(Cl)c1,28.8% (inactive)
12,COc1ccc2c(c1)nnc1c3cccnc3[nH]c21,-0.9% (active)
13,CC(=O)N[C@@H](CNC(=O)c1cc(NC(=O)c2cc(NC(=O)c3cc(NC(=O)c4nccn4C)cn3C)cn2C)cn1C)CC(=O)Nc1cn(C)c(C(=O)Nc2cc(C(=O)Nc3cc(C(=O)Nc4cc(C(=O)NCCCN(C)CCCNC(=O)c5cccc(C(=O)O)c5)n(C)c4)n(C)c3)n(C)c2)n1,103% (inactive)
14,Nc1ccc(S(=O)(=O)Nc2cc(I)cc(I)c2)cc1,-9.38% (active)
15,Nc1nc2ccc(CNc3ccc(C(=O)NC(CC(=O)O)C(=O)O)cc3)cc2c(=O)[nH]1 (stereo unspecified),23.2% (inactive)
16,Cc1cn(C2CC(F)C(CO)O2)c(=O)[nH]c1=O (stereo unspecified),80.7% (inactive)
17,CN(C)C(=O)Nc1nc2cc(Cl)c(Cl)cc2[nH]1,10.3% (inactive)
18,Cc1cccc(NC(=O)CCc2ccc(N3C(N)=NC(N)=NC3(C)C)cc2)c1,31.1% (inactive)
19,COc1cc(/C=C/C(=O)c2c(C)[n+]([O-])c3ccccc3[n+]2[O-])ccc1O,124% (inactive)

row,Compound,growth
1,CCC1CN2C(=N1)c1ccccc1-c1cc(Cl)ccc12 (stereo unspecified),13.4% (inactive)
2,CC(C(C(=O)N1CCCCC1)N1CCCCC1)N1CCCCC1 (stereo unspecified),116% (inactive)
3,NC(CSC(c1ccccc1)(c1ccccc1)c1ccc(F)cc1)C(=O)O (stereo unspecified),11.1% (inactive)
4,CS(=O)(=O)OCC(COS(C)(=O)=O)C(c1ccccc1)c1ccccc1,99.6% (inactive)
5,S=c1ssnc1-c1ccccn1,-6.05% (active)
6,O=C(Cn1c2ccccc2c2ccncc21)N/N=C/c1cc(O)c(O)c(O)c1,112% (inactive)
7,CN(C)c1ccc(/C=N/N=C(N)N)cc1,104% (inactive)
8,Cc1cc2c(cc1C)N(C(=O)CCl)CCN2C(=O)CCl,-28.8% (active)
9,O=C(O)c1cc2ccccc2cc1Nc1ccccc1,94.1% (inactive)
10,O=C(Nc1ccccc1Cl)c1c[nH]c(=O)c(-c2ccc(N3CCCOC4(CC4)C3)cc2)c1,48.3% (inactive)
11,Clc1ccc2c(c1)nnn1c3ncccc3c(Br)c21,86.4% (inactive)
12,Cc1nssc1=S,92.2% (inactive)
13,FC(F)(F)c1cn(CC2CNC2)c2ncnc(Cl)c12,86.7% (inactive)
14,CN1CCN(Cn2nc(-c3cc(Cl)cc(Cl)c3Cl)n(/N=C/c3ccc(Cl)cc3)c2=S)CC1,33.4% (inactive)
15,NC(N)=N/N=C/c1ccc([N+](=O)[O-])cc1,112% (inactive)
16,CC1=C2C(=C[C@@](C)(CO)[C@@H]2OC(=O)N(C)CCN(C)C(=O)OC(C)(C)C)C(=O)[C@](C)(O)C12CC2,74.6% (inactive)
17,Nc1nc(=S)ss1,109% (inactive)
18,COC(=O)c1oc2c(C(C)=O)c(OCCN3CCCCC3)ccc2c1C,50.5% (inactive)
19,Cc1cc[n+](CCCC[n+]2ccc(C)cc2)cc1,91.7% (inactive)
